Sampled rows, rich in hits. Any-hit rate of the full collection: about 3.8%.
PrPC TRFRET: reduces human prion protein on the cell surface. inhibition, % at 13.8 µM. cell surface PrPC, TR-FRET read-out. actives 0.43% (n = 370,000); in the data active = inhibition above about 24%; also: 0% = median of the test wells and 100% = reference compound wells
PrP 5UTR inh: suppresses PrP 5' UTR mRNA reporter expression | inhibition, % (concentration not given with the values) | cell-based PrP 5' UTR mRNA reporter, plate reader | actives 0.35% (n = 340,000); in the data active = inhibition above about 52%; also: 0 = median of the neutral control wells
FBA Mtb inh: inhibitors of M. tuberculosis fructose-bisphosphate aldolase; actives 2.3% (n = 360,000); purified M. tuberculosis FBA, fluorescence read-out; AID 588726; inhibition, % at 1 µM; P9WQA3; in the data active = inhibition above about 27%;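 also: 0% = vehicle and 100% = reference inhibitor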
Mtb hypoxia rep: inhibitors of hypoxia-regulated fluorescent reporter in Mycobacterium tuberculosis; M. tuberculosis hypoxia-regulated fluorescent reporter, fluorescence; fluorescence inhibition, % (test concentration not listed); actives 0.1% (n = 300,000); AID 1159583; in the data active = fluorescence inhibition mostly above about 23%, no sharp cut-off; inactive = mostly below about 17%
GDH-TPI inh: GDH-TPI coupled enzyme inhibition counter-screen; GDH-TPI coupled enzyme counterscreen, NADH absorbance; inhibition, % at 4.8 µM; actives 1.2% (n = 360,000); AID 588335; in the data active = inhibition above about 30%;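 also: 0% = DMSO wells and 100% = wells lacking the enzyme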
Y pestis TopoI: inhibitors of Yersinia pestis topoisomerase I. Y. pestis Topo-I cleavage product accumulation, plate reader. AID 504884. actives 0.064% (n = 360,000). activity, % at 10 µM; in the data active = activity above about 50%, passing the limit was not always enough
PrPC confirm: confirmation of inhibitors of cell surface human prion protein. shares compounds with PrPC TRFRET. cell surface PrPC level, TR-FRET. inhibition, % at 13.8 µM. actives 65% (n = 1,500); in the data active = inhibition above about 25%
LD9 tox: LD9 cell cytotoxicity, PrPc inhibitor counter-screen; actives 29% (n = 1,500); shares compounds with PrPC TRFRET; LD9 cells cytotoxicity, luminescence viability; inhibition, % at 13.8 µM; AID 743201; in the data active = inhibition above about 9.5%
* marks the source's active call; other numbers are inactive results; nt = not tested or not shown.

SMILES | PrPC TRFRET | PrP 5UTR inh | FBA Mtb inh | Mtb hypoxia rep | GDH-TPI inh | Y pestis TopoI | PrPC confirm | LD9 tox
CCCCCCc1ccc(N2CC(CCCCC)C(CC(=O)NCc3ccc(OC)cc3)C2=O)cc1 (stereo unspecified) | nt | nt | nt | 21.2 | nt | nt | nt | nt
O=C1C=C(c2ccc(Oc3ccccc3)cc2)CC(c2ccc3c(c2)OCO3)C1 (stereo unspecified) | nt | nt | nt | 4.9 | nt | nt | nt | nt
CCOc1ccccc1NC(=O)Nc1ccc(Cl)cc1 | 25.9* | -1.2 | 9.7 | -4.1 | 4.2 | -4.1 | 12.7 | -0.1
CCOc1ccc2[nH]cc(C(=O)NCc3ccccc3)c(=O)c2c1 | 24.9* | -6.3 | 1.5 | 6.8 | 12.2 | 9.1 | 17.5 | 5.5
Cc1cc(SCCC(=O)O)nc2c(C)cccc12 | 70.9* | -6.3 | 1.9 | -3.5 | 11.7 | -3.0 | 68.6* | 3.6
Cc1cc(C)nc(SCC(=O)Nc2ccnc3ccccc23)n1 | 45.7* | -42.8 | -0.3 | -5.4 | 5.5 | 6.2 | 43.2* | 16.3*
Cc1ccc2c(c1)C1C(CO2)C(c2ccccc2)[C@]2(C)C(=O)Nc3cc(F)c(F)cc3C(=O)N12 (stereo partly specified) | nt | nt | nt | -0.6 | nt | nt | nt | nt
CCN(CC)C(=O)Cn1cc(C(=O)C(=O)N2CCc3ccccc32)c2ccccc21 | 53.4* | -25.8 | -0.9 | 13.6 | 13.9 | 17.4 | 13.3 | -2.1
N#Cc1c(-c2ccccc2)nc(SCC(=O)NC2CCCCC2)[nH]c1=O | 36.1* | 2.9 | 3.7 | -3.4 | -0.9 | 6.0 | 39.4* | -9.8
Cn1c(=O)c(C(=O)CSc2nncs2)c(N)n(Cc2ccccc2)c1=O | 66.0* | 5.0 | -1.1 | 0.9 | -1.2 | -1.6 | 64.8* | 1.8
Clc1cccc(Nc2ncnc3ccc(Br)cc23)c1 | 63.0* | 0.1 | 0.5 | 9.3 | 20.0 | -17.3 | 75.9* | 2.1
COc1ccc(-c2nnc(-c3ccc(Br)o3)o2)cc1OC | 59.7* | -24.9 | 1.6 | 4.3 | 11.1 | -7.9 | 75.7* | -3.2
COC(=O)[C@@]12CCCCN1C(c1ccc(-c3cccc(Cl)c3)cc1)C1C(=O)N(C)C(=O)C12 (stereo partly specified) | nt | nt | nt | -0.1 | nt | nt | nt | nt
Cc1ccc(C(=O)Nc2nc(COc3ccccc3)cs2)s1 | 30.0* | -18.2 | 0.2 | 2.8 | 9.2 | -24.0 | 22.2 | 5.9
O=c1c2ccccc2nc2n1C(CSCc1ccc(Cl)cc1)CS2 (stereo unspecified) | 25.6* | -11.9 | 3.2 | nt | -7.7 | 28.6 | 17.9 | 14.0*
CC[C@@]12C(=O)N(c3cccc(Br)c3)C(=O)N1C(c1ccc(OC)cc1)C1C(=O)N(C(C)(C)C)C(=O)C12 (stereo partly specified) | nt | nt | nt | -5.5 | nt | nt | nt | nt
COc1cc(OC)c(OC)cc1/C=C/c1cc(C(=O)O)c2ccccc2n1 | -13.1 | -34.2 | -0.4 | 7.8 | 12.8 | 8.6 | nt | nt
CC(=NNc1ccc([N+](=O)[O-])cc1)c1ccco1 | nt | nt | nt | -2.2 | nt | nt | nt | nt
CN1C(=O)C(C)(C)c2cc(S(=O)(=O)N3CCCC(C(=O)Nc4ccc(Cl)cc4)C3)ccc21 (stereo unspecified) | 80.6* | -19.1 | -0.9 | 8.0 | 6.6 | 17.6 | 73.2* | 4.4
O=C(Cn1cc(COc2ccc(Br)cc2)nn1)c1ccc(O)cc1 | 13.3 | -4.5 | -0.2 | nt | 29.2 | -3.4 | nt | nt
COc1cc2cc(Oc3ccc4ccc(=O)oc4c3)c(=O)oc2cc1OC(C)=O | -7.3 | -14.4 | 9.2 | nt | 28.4 | 1.0 | nt | nt
COC(=O)c1ccc(C(NC(=O)OCc2ccccc2)C(C)=CC(C)C(=O)NCc2ccc(-c3ccccc3)cc2)cc1 (stereo unspecified) | nt | nt | nt | 3.4 | nt | nt | nt | nt
CCc1cc2ccccc2nc1SCC(=O)Nc1cc(OC)c(OC)cc1C(=O)O | 39.6* | -23.7 | 14.5 | nt | 0.0 | 0.2 | 4.7 | -4.4
CCN1CCN(CC(O)COc2ccc(C)c(C)c2)CC1 (stereo unspecified) | 0.2 | -8.5 | -0.2 | -2.1 | 3.5 | -1.9 | nt | nt
CC(=NNC(=O)c1cc(-c2cccs2)nc2ccccc12)c1ccccn1 | nt | nt | nt | 10.6 | nt | nt | nt | nt
Cn1c(N2CCC(C(N)=O)CC2)nc2c1c(=O)n(Cc1cccc(Br)c1)c(=O)n2C | 41.6* | -8.3 | 1.6 | 1.9 | 3.7 | 3.2 | 59.0* | -4.8
CCc1cc2cccc(C)c2nc1SCC(=O)Nc1nonc1C | 30.6* | -20.1 | -4.6 | 2.8 | -0.3 | 4.5 | 35.2* | -4.5
COc1ccc(Oc2cnn(-c3ccccc3)c(=O)c2Br)cc1 | 26.6* | -15.5 | 3.8 | 14.4 | 1.2 | 2.1 | 35.5* | -5.2
COC(=O)C1=C(C(=O)OC)[C@@]2([C@@H](Cc3ccc(C)cc3)Nc3ccccc3)C=C[C@@H]1O2 | 66.9* | nt | nt | nt | nt | nt | 14.3 | 98.4*
